Measured values taken from PubChem BioAssay (EPA / NIEHS).
Activity calls are given as the source filed them. The calls were made as follows: active = hit-call score of the fitted dose curve at least 0.9, where 1 is the maximum; inactive = score below 0.9.

Each compound was assayed against Paired box protein Pax-6 (Homo sapiens) (UniProt P26367) (assay: ATG_Pax6_CIS: Attagene CIS-FACTORIAL HepG2 Assay for human Paired Box 6 (PAX6) (AID 2282956)). Settings: HepG2 CIS-FACTORIAL PAX6 reporter transcription, RNA readout; actives raise or lower the signal.
Chain of Paired box protein Pax-6 (Homo sapiens) (P26367 whole entry, looked up): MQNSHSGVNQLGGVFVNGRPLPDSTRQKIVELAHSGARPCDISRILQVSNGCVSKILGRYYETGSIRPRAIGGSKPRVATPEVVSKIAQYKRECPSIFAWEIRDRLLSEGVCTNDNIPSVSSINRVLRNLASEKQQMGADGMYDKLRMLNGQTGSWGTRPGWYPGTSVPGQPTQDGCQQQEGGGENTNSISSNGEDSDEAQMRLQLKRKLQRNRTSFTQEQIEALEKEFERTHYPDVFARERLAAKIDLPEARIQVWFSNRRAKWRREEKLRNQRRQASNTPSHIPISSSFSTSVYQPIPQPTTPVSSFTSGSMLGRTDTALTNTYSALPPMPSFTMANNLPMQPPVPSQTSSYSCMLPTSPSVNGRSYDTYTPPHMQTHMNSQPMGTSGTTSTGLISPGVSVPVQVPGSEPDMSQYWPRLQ
Procedure, shortened: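 HepG2 cells transiently transfected with cis-promoter-driven multiplexed reporter units sensing endogenous transcription factor activity; 24 h chemical exposure. Reporter mRNA quantified by RT-PCR, 6-FAM labelling, HpaI digestion and capillary electrophoresis; bidirectional fit versus DMSO baseline.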
In the case of `O=C(O)c1cc(C(=O)O)cc([N+](=O)[O-])c1`, the outcome is reported as “inactive”. `O=C(Nc1ccc([N+](=O)[O-])cc1)Nc1ccc([N+](=O)[O-])cc1` (tested in a mixture with another compound) was tested, and the outcome was “inactive”. `O=C1c2ccccc2C(=O)c2c(O)ccc(O)c21` was tested, and the outcome was “inactive”. `OCC#CCO` was tested, and the outcome was “inactive”. For `Cc1ncc([N+](=O)[O-])n1CCO`, the outcome was “inactive”. In the case of `CCC1(c2ccccc2)C(=O)NCNC1=O`, the outcome is reported as “inactive”. `OC[C@H]1O[C@@H](Oc2ccc(O)cc2)[C@H](O)[C@@H](O)[C@@H]1O` was tested, and the outcome was “inactive”. With `COS(=O)(=O)O` the outcome was “inactive”. In the case of `Cc1occc(=O)c1OC(=O)C(C)C`, the outcome is reported as “inactive”. With `CC1=NN(c2ccc(S(=O)(=O)O)cc2)C(=O)C1` the outcome was “inactive”. With `CC(C)NCC(O)COc1ccc(CC(N)=O)cc1` (stereo not given) the outcome was “inactive”. With `CC(C)OCCO` the outcome was “inactive”. For `CN(C)C(=O)Nc1ccc(Oc2ccc(Cl)cc2)cc1`, the outcome was “inactive”. `COc1cc(C(C)C)ccc1C` was tested, and the outcome was “inactive”. For `O=C(O)c1cccnc1C(=O)O`, the outcome was “inactive”. For `CCCC(=O)c1ccccc1`, the outcome was “inactive”. For `CCCCCCCCC=CCCCCCCCC1=NCCN1CCO`, the outcome was “inactive”. For `C=C(C)[C@@H]1CC=C(C)C(=O)C1`, the outcome was “inactive”. For `CC1(C)O[C@@H]2[C@@H](CO[C@@]3(COS(N)(=O)=O)OC(C)(C)O[C@@H]23)O1`, the outcome was “inactive”. For `COc1cc(CCC(C)=O)ccc1O`, the outcome was “inactive”. With `CC=Cc1ccc(OC)c(OC)c1` the outcome was “inactive”. For `CC[N+](C)(CC)CC`, the outcome was “inactive”. With `C[Si](C)(C)O[Si](C)(C)C` the outcome was “inactive”. In the case of `C=Cc1ccncc1`, the AC50 is reported as 33.1 µM (active). With `CSc1c(Cl)c(Cl)c(Cl)c(Cl)c1Cl` the AC50 was 100 µM (active).
